Hits are enriched below; roughly 1.4% of the tested compounds scored in any of these assays.
APOBEC3A inh: blocks human APOBEC3A ssDNA deamination | inhibition, % at 20 µM | AID 493011 | 0.41% of 330,000 active | recombinant A3A, FAM/TAMRA ssDNA deamination fluorescence | P31941;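 active means at least 40% inhibition at 20 µM here, with at most 30% in a related deaminase screen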;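 further: plate controls were A3A with DMSO for no effect and wells lacking A3A enzyme for full effect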
GRK2 inh: inhibitors of human GRK2 displacing RNA aptamer | P25098 | bead flow cytometry, FAM-aptamer displacement from GRK2 | inhibition of aptamer binding, % at 10 µM | 0.59% of 330,000 active | AID 488847;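 active means inhibition of aptamer binding above 40%, roughly 3 SD of noise, on plates passing a quality check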;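 further: median bead fluorescence of bound FAM aptamer so fluorescent compounds give negative values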
VLA-4 inh: inhibition in a human VLA-4 binding assay | inhibition, % (about 7 µM as worked out from the volumes in the protocol) | P13612 | VLA-4 expressing cells, ligand binding flow cytometry | 0.2% of 330,000 active; in the data active means inhibition above about 50%
Target sequence (P13612 whole entry, looked up): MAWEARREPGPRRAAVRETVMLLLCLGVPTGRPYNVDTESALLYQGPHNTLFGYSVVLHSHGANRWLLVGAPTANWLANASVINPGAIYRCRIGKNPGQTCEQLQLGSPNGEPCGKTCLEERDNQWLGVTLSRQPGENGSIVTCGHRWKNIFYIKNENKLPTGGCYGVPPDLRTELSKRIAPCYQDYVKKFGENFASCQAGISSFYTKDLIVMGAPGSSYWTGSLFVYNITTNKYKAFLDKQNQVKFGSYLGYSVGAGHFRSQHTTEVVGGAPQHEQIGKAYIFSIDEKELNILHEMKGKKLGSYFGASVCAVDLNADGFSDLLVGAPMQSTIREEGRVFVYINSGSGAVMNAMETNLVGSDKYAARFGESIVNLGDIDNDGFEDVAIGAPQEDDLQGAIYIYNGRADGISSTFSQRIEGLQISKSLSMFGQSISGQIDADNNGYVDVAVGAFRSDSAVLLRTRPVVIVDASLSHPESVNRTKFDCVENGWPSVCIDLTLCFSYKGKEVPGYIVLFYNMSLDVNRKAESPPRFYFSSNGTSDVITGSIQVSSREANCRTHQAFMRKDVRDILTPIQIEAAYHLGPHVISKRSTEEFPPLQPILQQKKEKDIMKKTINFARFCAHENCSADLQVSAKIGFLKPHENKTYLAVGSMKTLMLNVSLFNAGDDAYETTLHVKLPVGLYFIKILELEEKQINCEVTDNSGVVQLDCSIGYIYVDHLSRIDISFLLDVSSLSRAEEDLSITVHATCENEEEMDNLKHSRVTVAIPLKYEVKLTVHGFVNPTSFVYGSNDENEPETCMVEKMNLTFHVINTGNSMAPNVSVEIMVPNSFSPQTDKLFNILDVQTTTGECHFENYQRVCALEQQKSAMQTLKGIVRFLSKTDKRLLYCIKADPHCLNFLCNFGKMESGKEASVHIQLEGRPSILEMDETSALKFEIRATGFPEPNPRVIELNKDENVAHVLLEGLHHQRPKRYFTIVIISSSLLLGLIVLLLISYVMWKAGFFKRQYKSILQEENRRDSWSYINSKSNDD
A3G deaminase: blocks human APOBEC3G single-stranded DNA deamination. Q9HC16. 0.28% of 330,000 active. inhibition, % at 20 µM. AID 493012. recombinant A3G, ssDNA deamination FAM/TAMRA fluorescence;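 active means inhibition of at least 40% at 20 µM, with no more than 30% in the related APOBEC3A deaminase screen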;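 further: plate controls were DMSO wells with A3G for no effect and wells lacking A3G enzyme for full effect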
GRK2 CP1: human GRK2 inhibition confirmation, cherry pick 1. shares compounds with GRK2 inh. bead-bound GRK2, FAM-aptamer displacement, flow cytometry. aptamer displacement, % at 10 µM. 4% of 2,000 active. AID 504451;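 active means aptamer displacement above 40%, near three times the noise of non-fluorescent compounds, on plates passing quality checks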;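 further: negative values mostly reflect intrinsic compound fluorescence rather than true enhancement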
Aptamer quench: counter-screen for GRK2 aptamer inhibitors: fluorescent aptamer quenchers | AID 504521 | 110 tested, under 10 active | shares compounds with GRK2 inh | fluorescence change (kMESF span), kMESF (no concentration beside the values) | Fluorescent RNA aptamer beads, quenching, flow cytometry; hits give high values;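 active means compounds whose bead fluorescence drops by more than 37 kMESF across the dose range, marking them as dye quenchers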
FAM quench CP1: aptamer fluorescence quenching in GRK2 counter-screen; shares compounds with GRK2 inh; Carboxyfluorescein RNA aptamer on beads, flow cytometry quenching; hits give low values; fluorescence response (% of DMSO), % at 10 µM; 2,000 tested, under 10 active;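 active means compounds that quench the bead-bound fluorescent RNA probe, cutting fluorescence to under half of the solvent control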;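 further: counterscreen run without GRK2 so only probe quenching by compound is measured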
GRK2 confirm 2: human GRK2 inhibition confirmation, cherry pick 2; inhibition of aptamer binding, % at 10 µM; 360 tested, under 10 active; AID 504782; bead-bound GRK2, FAM-aptamer displacement, flow cytometry; shares compounds with GRK2 inh;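 active means inhibition of aptamer binding above 40%, about triple the noise seen with nonglowing compounds, on plates passing quality control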;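 further: negative values mostly come from compounds that fluoresce themselves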
FAM quench CP2: counter-screen for GRK2 binding hits: quenchers of fluorescent RNA aptamer; shares compounds with GRK2 inh; carboxyfluorescein RNA aptamer beads, flow cytometry quenching; hits give low values; fluorescence response vs DMSO, % at 10 µM; 360 tested, under 10 active; AID 588494;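 active means response vs DMSO under 50%, meaning signal dropped by over half, treated as fluorescence quencher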;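 further: labelled aptamer on streptavidin beads without GRK2 as a quench counter-screen; 100% = bead fluorescence of DMSO wells and lower means quenching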
The depositor's hits bear a star; i = inactive; . = no result given.

SMILES	APOBEC3A inh	GRK2 inh	VLA-4 inh	A3G deaminase	GRK2 CP1	FAM quench CP1	others
COC(=O)c1ccsc1NC(=O)CCS(=O)(=O)c1ccc(Cl)cc1	-0.3	1.0	-6.8	-3.8	.	.	GRK2 confirm 2=-38.0;FAM quench CP2=101.0
NC(=O)c1cc[n+](CC2=C(C(=O)O)N3C(=O)[C@@H](NC(=O)C(c4ccccc4)S(=O)(=O)[O-])[C@H]3SC2)cc1 (stereo partly drawn)	100.0	85.0*	7.8	87.2	98.6*	96.5	Aptamer quench=-7.8
Cc1ccc2c(nc3s/c(=C\c4ccc(-c5ccccc5C(=O)O)o4)c(=O)n32)c1C	28.6	49.0*	-85.1	5.8	2.4	104.9
O=C(NC(=S)NNC(=O)c1ccccc1O)c1cccc([N+](=O)[O-])c1	-7.1	6.0	30.6	-10.2	.	.
C=C(C)CSc1nc2sc3c(c2c(=O)n1-c1ccc(C)cc1)CCN(C)C3	-4.5	.	.	-8.2	0.1	100.6
Cc1occc1C(=O)Nc1cccc(C(=O)NCc2ccccc2)c1	-5.6	0.0	0.8	-5.1	-2.2	99.9
O=C(/C=C/c1ccccc1)OCC(=O)N1CCCC1	-0.2	1.0	7.3	-4.1	.	.
COc1ccc(CN(C)C(=O)Cn2ccsc2=N)cc1OC	2.7	0.0	3.4	-0.2	3.6	96.5
Cc1c(Br)c(O)c(Br)c(O)c1/C=N/n1c(-c2ccccc2)n[nH]c1=S	-1.8	46.0*	-6.3	32.2	-0.5	99.7
O=C(Nc1nnc(C2CC2)s1)c1n[nH]c(=O)c2ccccc12	-1.9	4.0	-5.2	-3.6	.	.
COCCNC(=O)c1ccc2c3n(nc2c1)-c1ccc(C)cc1CO3	-2.6	1.0	28.4	-6.5	.	.
Cc1ccc(S(=O)(=O)Nc2cccc(C(=O)N3CCC(C(N)=O)CC3)c2)cc1	-0.2	61.0*	1.7	-2.1	2.5	97.3
Cc1ccc(NC(=O)CCn2c(=O)[nH]c3ccsc3c2=O)cc1F	5.4	71.0*	-4.5	-0.6	-0.1	99.5
Cc1sc2nc(SCC(=O)NCc3ccco3)[nH]c(=O)c2c1C	-2.3	1.0	33.6	-11.2	.	.	GRK2 confirm 2=-13.3;FAM quench CP2=102.0
COc1cccc(CN(Cc2cccnc2)S(=O)(=O)c2ccc(-n3cnnn3)c(C)c2)c1	-4.7	29.0	10.8	2.5	-2.1	107.0
CCOC(=O)C(C)N1C(=O)S/C(=C\c2ccc(-c3ccccc3C(=O)O)o2)C1=O (stereo not drawn)	94.1	84.0*	3.7	60.4	71.3*	103.3	Aptamer quench=-278
COCCSc1nnc(NC(=O)CS(=O)(=O)c2ccc(C)cc2)s1	-1.0	0.0	-1.3	-6.0	.	.
CCC(=O)N1CCc2cc(S(=O)(=O)CCC(=O)NCc3cccs3)ccc21	-0.7	0.0	9.8	-3.9	.	.	GRK2 confirm 2=11.5;FAM quench CP2=99.0
CN1CCN(C(=S)NC(=O)c2ccc(Br)cc2)CC1	-2.7	0.0	-2.8	-11.0	.	.
Cc1cc(C)n(/N=C/c2c[nH]c3ccccc23)c(=O)c1C#N	2.2	65.0*	20.6	0.1	0.5	107.6
O=[N+]([O-])c1ccccc1/C=C/C=N/n1c(-c2cc(-c3ccccc3)n[nH]2)n[nH]c1=S	-3.8	69.0*	2.3	2.1	11.3	99.1
COc1ccccc1CN(C)C(=O)c1cnc(C)cn1	-2.1	0.0	5.3	-6.9	.	.
Fc1ccc(CNc2ccc(N3CCN(Cc4ccccc4)CC3)cc2)cc1	-2.1	0.0	2.3	10.0	.	.
Clc1cccc(CN2CCSCC2)c1	-9.1	99.0*	8.9	-4.5	34.3	101.8
Cc1ccc(-c2nc(CS(=O)(=O)CC(=O)N3CCCCCC3)c(C)o2)cc1	-2.9	73.0*	-5.7	-4.0	-4.4	102.9
SMILES	APOBEC3A inh	GRK2 inh	VLA-4 inh	A3G deaminase	GRK2 CP1	FAM quench CP1	others
O=[N+]([O-])c1ccc(S(=O)(=O)CC(CN2CCOCC2)N2CCOCC2)cc1 (stereo not drawn)	-1.7	2.0	27.3	-7.3	.	.
CC1(C)SCC(C(=O)O)N1C=O (stereo not drawn)	-1.8	3.0	27.1	-6.3	.	.
CCOC(=O)N1CCN(Cc2nc(N)nc(Nc3ccc(Oc4ccccc4)cc3)n2)CC1	5.3	0.0	3.1	-0.6	.	.
O=C(Nc1ccc2oc(-c3ccncc3)nc2c1)c1ccc2c(c1)OCCO2	-4.2	1.0	0.5	-2.5	.	.
O=C1NC(=O)c2cc(NC(=O)C3CCCCC3)ccc21	-2.5	100.0*	-2.0	0.6	-9.3	98.5
CCn1c(=S)sc2c(=O)n(CC(=O)Nc3ccccc3)c(C)nc21	-2.5	9.0	4.0	-1.9	.	.
Cc1ccc(N2CC(C(=O)Nc3cc(C)on3)CC2=O)c(C)c1 (stereo not drawn)	-4.3	4.0	1.0	-0.5	.	.
O=[N+]([O-])c1cnc(N2CCCCC2)c([N+](=O)[O-])c1	-4.4	1.0	9.7	-7.8	.	.
Nc1ccc(NC(=S)Nc2ccccc2)cc1	.	0.0	-1.7	.	.	.
O=C(CCCCCN1C(=O)[C@@H]2Cc3ccccc3CN2C1=O)Nc1cccc(F)c1	-7.2	0.0	9.7	-8.5	2.5	95.8
CCOC(=O)c1c(-c2cccs2)csc1NC(C)=O	-15.8	1.0	3.3	-3.4	.	.
O=C(CC1C(=O)NCCN1Cc1ccc(-c2ccccc2)cc1)NCCc1ccccn1 (stereo not drawn)	-5.6	0.0	6.6	-9.3	.	.
Cc1nnc(SCC(=O)NC(C)(C)C)n1NCc1c(F)cccc1Cl	-5.6	0.0	-15.1	2.2	.	.
CC(=O)c1ccc(-c2ccc([C@H]3[C@H]4C=CC[C@@H](C)[C@@H]4C(=O)N3Cc3ccccc3)c(F)c2)cc1	-0.3	3.0	-2.5	-5.4	.	.
C=CCOC(=O)CSCC(NC(=O)OC(C)(C)C)C(=O)OCC (stereo not drawn)	-1.8	86.0*	1.0	-4.0	0.7	104.5
COc1ccc(CN(C(=O)c2cccc(OC)c2)C2CCS(=O)(=O)C2)cc1 (stereo not drawn)	-1.0	3.0	-3.6	-0.3	.	.
CCC1(CC)C(=O)N=C2c3ccccc3C(=O)N21	-0.8	2.0	1.4	-9.1	.	.
CCn1cc(C(=O)NCc2ccccc2OC)c(=O)c2cc(S(=O)(=O)N(C)C)ccc21	-1.3	0.0	26.9	-0.6	.	.
Cc1ccc(CNC(=O)C2CCCN(Cc3cnn(-c4ccccc4)c3-n3cccc3)C2)cc1 (stereo not drawn)	0.6	5.0	1.0	-2.2	-4.2	99.2

Bioassay records (PubChem)
